According to PubChem BioAssay (Tox21):
Values without a mark were called inactive. Results filed as inconclusive are left out. A call without a number means that no potency is given here. Activity calls are given as the source filed them. Unless noted, calls come from the whole dose curve.

Legend:
[1] = Nuclear factor erythroid 2-related factor 2/antioxidant responsive element (Nrf2/ARE) small molecule agonists: qHTS cell viability counter screen in human keratinocytes (AID 1919968; active = well fitted curve in the direction sought with a large enough effect in the repeat runs; an effect the other way counts as inactive or inconclusive; note: nearly all actives have a fitted effect of over 55% in size; note: potency is the fitted concentration of half-maximal effect)
Procedure, shortened: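 Cytotoxicity was multiplexed with the Nrf2/ARE luciferase assay in the same wells. Stably transfected HaCaT keratinocytes were treated with test compounds for 23 h at 37 C. Cell viability was then measured by CellTiter-Fluor fluorescence.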

[2] = Nuclear factor erythroid 2-related factor 2/antioxidant responsive element (Nrf2/ARE) small molecule agonists: luciferase reporter gene qHTS assay in human keratinocytes (AID 1919969); note: nearly all actives have a fitted effect of over 35% in size; note: potency is the fitted concentration of half-maximal effect
[3] = target: Gonadotropin-releasing hormone receptor (Homo sapiens) (UniProt P30968); assay: Human gonadotropin-releasing hormone receptor (GnRHR) small molecule agonists, calcium flux assay in GnRHR-HEK293 cells (AID 1920063); note: nearly all actives have a fitted effect of over 35% in size
Procedure, shortened: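 Agonist activity was measured as intracellular calcium flux in HEK293 cells engineered to stably express human GnRHR. After dye loading for 1 hour at 37 C, compounds in DMSO were added and fluorescence was followed for 3 minutes.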

[4] = target: KiSS-1 receptor (Homo sapiens) (UniProt Q969F8); assay: Human kisspeptin (KISS1R) small molecule agonists, calcium flux assay in KISS1R-HEK293 cells (AID 1920064; active = well fitted curve in the direction sought with a large enough effect in the repeat runs; an effect the other way counts as inactive or inconclusive)
Procedure, shortened: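 Agonist activity is monitored as intracellular calcium rise in engineered HEK293 cells carrying human KISS1R. Cells are dye-loaded for 1 h at 37 C before compound addition, and fluorescence is recorded for 3 min.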

[5] = G protein-coupled receptor (GPCR) small molecule agonists, calcium flux assay: HEK293 wild type cell line counter screen (AID 1920065)
Procedure, shortened: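 Seed cells, incubate 18 h (37 C, 5% CO2); add calcium dye, 1 h at 37 C; pin-transfer compounds, ATP control or DMSO; read fluorescence 480/540 nm each second for 3 min.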

[6] = p53 small molecule agonists, cell-based qHTS assay with rat liver microsomes (AID 1963578)
Procedure, shortened: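 p53RE-bla cells, 4,000/well, pre-incubated 5 h, then given compounds plus rat liver microsomes (0.5 mg/mL final) and NADPH (0.5 mg/mL final). Incubation 16 h at 37 C; beta-lactamase reporter read by LiveBLAzer fluorescence after 2 h at room temperature.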

[7] = p53 small molecule agonists, cell-based qHTS assay with rat liver microsomes: qHTS cell viability counter screen (AID 1963580); note: nearly all actives have a fitted effect of over 45% in size; note: potency is the fitted concentration of half-maximal effect
Procedure, shortened: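 Counter screen for cytotoxicity under metabolic activation: rat liver microsomes and NADPH, 0.5 mg/mL final each, added with compounds to p53RE-bla HCT-116 cells; 16 h at 37 C, then ATP luminescence read.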

[8] = p53 small molecule agonists, cell-based qHTS assay: qHTS cell viability counter screen (AID 1963581); note: nearly all actives have a fitted effect of over 45% in size
Procedure, shortened: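 Viability was counter-screened in parallel with the p53 agonist reporter by measuring intracellular ATP luminescence in the same HCT-116 p53RE-bla wells after 16 h compound treatment at 37 C.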

[9] = target: 5-hydroxytryptamine receptor 2A (Homo sapiens) (UniProt P28223); assay: 5-hydroxytryptamine receptor 2A (HTR2A) small molecule antagonists, cell-based qHTS assay (AID 1963586); note: nearly all actives have a fitted effect of over 45% in size; note: potency is the fitted concentration of half-maximal effect
Procedure, shortened: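 CHO cells stably expressing human HTR2A were plated for 18 h at 37 C, then loaded with calcium dye for 1 h. Compounds were preincubated 5 min at room temperature before DOI (4 nM solution) was added. Kinetic fluorescence was read for 3 min.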

[10] = target: 5-hydroxytryptamine receptor 2A (Homo sapiens) (UniProt P28223); assay: 5-hydroxytryptamine receptor 2A (HTR2A) small molecule agonists, cell-based qHTS assay (AID 1963587); note: nearly all actives have a fitted effect of over 30% in size
Procedure, shortened: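 HTR2A-CHO cells, plated 18 h at 37 C/5% CO2, dye-loaded 1 h at 37 C; compounds in DMSO added by pin tool (agonist mode). Intracellular calcium flux read as kinetic fluorescence on FDSS over 2 min at 1 s intervals.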

[11] = target: Muscarinic acetylcholine receptor M1 (Homo sapiens) (UniProt P11229); assay: Cholinergic receptor muscarinic 1 (CHRM1) small molecule antagonists, cell-based qHTS assay (AID 1963588); note: nearly all actives have a fitted effect of over 40% in size; note: potency is the fitted concentration of half-maximal effect
Procedure, shortened: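 Compounds were tested at 15 concentrations in three independent runs. Dye-loaded CHRM1-CHO cells were exposed 5 min at room temperature before stimulation by acetylcholine added at 50nM. Intracellular calcium was read kinetically on FDSS for 3 min.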

[12] = target: Muscarinic acetylcholine receptor M1 (Homo sapiens) (UniProt P11229); assay: Cholinergic receptor muscarinic 1 (CHRM1) small molecule agonists, cell-based qHTS assay (AID 1963589); note: nearly all actives have a fitted effect of over 35% in size
Procedure, shortened: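 Cells were plated and incubated 18 h at 37 C/5% CO2, loaded with calcium dye for 1 h at 37 C, then treated with compounds in DMSO. Fluorescence was recorded kinetically at 1 sec intervals.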

[13] = cAMP Responsive Elements (CRE) small molecule agonists, cell-based qHTS assay (AID 1963590)
Procedure, shortened: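 Cells carrying a CRE-driven beta-lactamase reporter (HEK 293T) are seeded, incubated overnight (18 h), and treated with test compounds for 3 h at 37 C; reporter activity is then detected with a FRET substrate after 2 h at room temperature.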

[14] = cAMP Responsive Elements (CRE) small molecule antagonists, cell-based qHTS assay (AID 1963591; active = well fitted inhibition curve with a large enough effect in the signal ratio in the repeat runs, not every such curve was filed as active; the % refers to the signal ratio)
Procedure, shortened: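 Cells (CRE-bla HEK 293T, DMEM with 10% dialyzed FBS and 25 mM HEPES) are seeded and incubated 18 h. Compounds are added with NKH477 agonist at 0.25 uM final for 3 h, then FRET substrate for 2 h.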

[15] = target: Beta-2 adrenergic receptor (Homo sapiens) (UniProt P07550); assay: Adrenergic beta2 receptor (ADRB2) small molecule antagonists, cell-based qHTS assay (AID 1963592); note: nearly all actives have a fitted effect of over 50% in size; note: potency is the fitted concentration of half-maximal effect
Procedure, shortened: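 Assay format: CHO-ADRB2 cells, 18-20hr seeding at 37C/5% CO2, then compound plus 1nM isoproterenol agonist mix for 0.5hr RT. Homogeneous time-resolved fluorescence cAMP detection after 1hr, expressed as 665/615 nm ratio.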

[16] = target: D(2) dopamine receptor (Homo sapiens) (UniProt P14416); assay: Dopamine D2 receptor (DRD2) small molecule agonists, cell-based qHTS assay (AID 1963594); note: nearly all actives have a fitted effect of over 35% in size
Procedure, shortened: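 HEK293 cells stably expressing DRD2 were cultured 24 h at 37 C, then given Ro20-1724 (0.1 mM final) and compounds for 10 min at room temperature. NKH477 (200nM) was then added for 30 min. cAMP was read by HTRF.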

[17] = p53 small molecule agonists, cell-based qHTS assay with human liver microsomes: qHTS cell viability counter screen (AID 1963579); note: nearly all actives have a fitted effect of over 45% in size
Procedure, shortened: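 p53RE-bla cells, 4,000/well, dosed 5 hours after plating, with human liver microsomes (0.5 mg/mL final) plus NADPH (0.5 mg/mL final), 16 hours at 37 C. Viability read as CellTiter-Glo luminescence after 30 min at room temperature.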

[18] = p53 small molecule agonists, cell-based qHTS assay (AID 1963582; active = well fitted activation curve with a large enough effect in the signal ratio in the repeat runs, not every such curve was filed as active; the % refers to the signal ratio)
Procedure, shortened: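 Cells carrying a p53-responsive bla reporter are treated with test compounds for 16 h at 37 C; beta-lactamase activity is then detected with LiveBLAzer B/G FRET substrate after 2 h at room temperature.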

[19] = target: Beta-2 adrenergic receptor (Homo sapiens) (UniProt P07550); assay: Adrenergic beta2 receptor (ADRB2) small molecule agonists, cell-based qHTS assay (AID 1963593);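 note: CHO cells stably overexpressing human ADRB2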
Procedure, shortened: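 CHO cells stably over-expressing ADRB2 were plated overnight at 37C, then dosed with compounds plus a stimulation mix containing 100uM IBMX and 25uM Ro-20-1724 for 0.5hr at room temperature. cAMP was measured by HTRF competition, 1hr.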

[20] = target: D(2) dopamine receptor (Homo sapiens) (UniProt P14416); assay: Dopamine D2 receptor (DRD2) small molecule antagonists, cell-based qHTS assay (AID 1963595; active = well fitted inhibition curve with a large enough effect in the signal ratio in the repeat runs, with a control signal flat; the % refers to the signal ratio; note: potency is the fitted concentration of half-maximal effect)
Procedure, shortened: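 Antagonist mode in DRD2-HEK293 cells: after compound addition with 0.1 mM Ro20-1724, cells received quinpirole (12 nM) and NKH477 (200 nM) for 30 min at room temperature; HTRF cAMP read after 1 h detection.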

KiSS-1 receptor (Homo sapiens), sequence (Q969F8 whole entry, looked up): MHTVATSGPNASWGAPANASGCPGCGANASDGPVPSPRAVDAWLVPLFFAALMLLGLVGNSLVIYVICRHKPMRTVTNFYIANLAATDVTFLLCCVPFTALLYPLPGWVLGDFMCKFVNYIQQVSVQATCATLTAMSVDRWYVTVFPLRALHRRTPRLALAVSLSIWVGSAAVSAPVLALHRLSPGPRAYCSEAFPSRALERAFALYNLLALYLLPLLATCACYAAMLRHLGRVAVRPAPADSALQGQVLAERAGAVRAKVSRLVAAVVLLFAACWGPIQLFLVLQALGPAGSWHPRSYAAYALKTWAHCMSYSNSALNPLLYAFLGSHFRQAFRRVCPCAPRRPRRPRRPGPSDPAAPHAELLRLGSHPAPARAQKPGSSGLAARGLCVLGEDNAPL
Beta-2 adrenergic receptor (Homo sapiens), sequence (P07550 whole entry, looked up): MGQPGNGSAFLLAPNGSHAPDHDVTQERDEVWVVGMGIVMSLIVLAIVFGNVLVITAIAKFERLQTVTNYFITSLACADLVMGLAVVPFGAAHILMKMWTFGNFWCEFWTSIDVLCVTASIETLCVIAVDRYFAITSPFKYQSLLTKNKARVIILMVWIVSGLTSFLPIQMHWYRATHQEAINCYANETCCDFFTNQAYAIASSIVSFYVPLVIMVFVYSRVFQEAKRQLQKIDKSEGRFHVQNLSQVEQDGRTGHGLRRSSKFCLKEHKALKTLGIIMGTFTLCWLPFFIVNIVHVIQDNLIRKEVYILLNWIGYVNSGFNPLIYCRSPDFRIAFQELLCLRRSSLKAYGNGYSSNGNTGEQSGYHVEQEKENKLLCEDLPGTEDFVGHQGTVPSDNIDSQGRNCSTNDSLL
Muscarinic acetylcholine receptor M1 (Homo sapiens), sequence (P11229 whole entry, looked up): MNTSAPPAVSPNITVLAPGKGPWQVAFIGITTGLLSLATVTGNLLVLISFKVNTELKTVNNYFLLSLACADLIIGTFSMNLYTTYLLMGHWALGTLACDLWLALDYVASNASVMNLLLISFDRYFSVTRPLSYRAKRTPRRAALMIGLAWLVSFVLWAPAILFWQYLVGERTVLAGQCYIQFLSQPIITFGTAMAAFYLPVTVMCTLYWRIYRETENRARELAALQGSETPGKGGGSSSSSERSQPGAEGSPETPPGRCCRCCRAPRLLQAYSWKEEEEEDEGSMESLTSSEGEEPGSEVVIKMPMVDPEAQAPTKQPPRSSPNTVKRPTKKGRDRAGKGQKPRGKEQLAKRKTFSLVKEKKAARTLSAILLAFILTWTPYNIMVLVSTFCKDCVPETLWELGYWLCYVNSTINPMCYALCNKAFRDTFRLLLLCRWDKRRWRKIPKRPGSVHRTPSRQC
5-hydroxytryptamine receptor 2A (Homo sapiens), sequence (P28223 whole entry, looked up): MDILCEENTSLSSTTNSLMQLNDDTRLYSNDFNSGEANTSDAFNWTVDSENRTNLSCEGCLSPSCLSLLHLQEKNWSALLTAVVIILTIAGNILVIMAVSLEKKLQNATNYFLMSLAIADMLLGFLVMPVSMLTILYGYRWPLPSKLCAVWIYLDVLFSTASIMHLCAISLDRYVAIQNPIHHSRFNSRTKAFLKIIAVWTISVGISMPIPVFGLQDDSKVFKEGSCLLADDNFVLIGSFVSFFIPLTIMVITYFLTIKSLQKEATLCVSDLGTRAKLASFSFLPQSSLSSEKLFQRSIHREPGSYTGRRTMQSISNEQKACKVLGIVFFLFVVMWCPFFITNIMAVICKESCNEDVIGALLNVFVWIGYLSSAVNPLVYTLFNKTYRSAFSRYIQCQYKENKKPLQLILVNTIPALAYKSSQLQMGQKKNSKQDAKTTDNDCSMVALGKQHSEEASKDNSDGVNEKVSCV
Gonadotropin-releasing hormone receptor (Homo sapiens), sequence (P30968 whole entry, looked up): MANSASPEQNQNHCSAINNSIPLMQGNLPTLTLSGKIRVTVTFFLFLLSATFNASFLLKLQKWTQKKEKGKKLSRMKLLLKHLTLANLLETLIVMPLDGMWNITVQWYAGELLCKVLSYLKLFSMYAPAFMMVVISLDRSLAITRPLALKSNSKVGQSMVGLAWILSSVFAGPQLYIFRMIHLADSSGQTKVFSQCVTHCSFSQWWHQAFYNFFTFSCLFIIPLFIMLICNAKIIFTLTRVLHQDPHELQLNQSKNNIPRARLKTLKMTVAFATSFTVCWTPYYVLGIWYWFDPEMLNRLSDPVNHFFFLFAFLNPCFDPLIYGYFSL
D(2) dopamine receptor (Homo sapiens), sequence (P14416 whole entry, looked up): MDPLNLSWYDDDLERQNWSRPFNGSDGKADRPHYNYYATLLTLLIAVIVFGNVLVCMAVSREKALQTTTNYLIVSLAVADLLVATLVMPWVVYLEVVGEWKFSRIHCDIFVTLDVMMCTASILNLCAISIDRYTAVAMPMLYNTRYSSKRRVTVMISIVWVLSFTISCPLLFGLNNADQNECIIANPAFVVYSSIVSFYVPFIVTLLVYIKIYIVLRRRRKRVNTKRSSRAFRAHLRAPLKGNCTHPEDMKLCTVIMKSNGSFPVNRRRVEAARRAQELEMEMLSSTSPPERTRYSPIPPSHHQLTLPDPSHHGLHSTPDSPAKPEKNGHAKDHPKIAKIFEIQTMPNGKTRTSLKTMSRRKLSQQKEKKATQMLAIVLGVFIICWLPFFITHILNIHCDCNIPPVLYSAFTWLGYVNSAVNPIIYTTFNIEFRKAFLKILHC

| Compound | Potency [1] | Potency [2] | Potency [3] | Potency [4] | Potency [5] | Potency [6] | Potency [7] | Potency [8] | Potency [9] | Potency [10] | Potency [11] | Potency [12] | Potency [13] | Potency [14] | Potency [15] | Potency [16] | Potency [17] | Potency [18] | Potency [19] | Potency [20] |
| --- | --- | --- | --- | --- | --- | --- | --- | --- | --- | --- | --- | --- | --- | --- | --- | --- | --- | --- | --- | --- |
| CCCCCOC(=O)Nc1nc(=O)n([C@@H]2O[C@H](C)[C@@H](O)[C@H]2O)cc1F | inactive | inactive | inactive | inactive | inactive | inactive | inactive | inactive | inactive | inactive | inactive | inactive | inactive | inactive | inactive | inactive | – | – | – | – |
| O=C(CCCN1CCN(c2ccc(F)cc2)CC1)NC1c2ccccc2CSc2ccccc21 (stereo not given) | inactive | inactive | inactive | inactive | inactive | inactive | – | inactive | – | – | – | inactive | – | – | 7.5 µM (active) | inactive | inactive | inactive | – | – |
| CC(C)N1C(=O)c2ccccc2C1=O | inactive | inactive | inactive | inactive | inactive | inactive | inactive | inactive | inactive | inactive | inactive | – | inactive | – | inactive | inactive | – | inactive | inactive | – |
| CCN(CC)c1cccc(O)c1 | inactive | 11.1 µM (active) | inactive | inactive | inactive | inactive | inactive | inactive | inactive | inactive | inactive | inactive | inactive | inactive | inactive | inactive | – | inactive | – | inactive |
| COc1ccccc1N1CCN(CC(O)COc2cccc3ccccc23)CC1 (stereo not given) | inactive | inactive | inactive | inactive | inactive | inactive | inactive | inactive | 5.79 µM (active) | inactive | – | inactive | – | – | 2.11 µM (active) | – | – | inactive | – | 33.5 µM (active) |
| CC1(C)CC(=O)CC(C)(C)N1 | inactive | inactive | inactive | inactive | inactive | inactive | inactive | inactive | inactive | inactive | inactive | inactive | inactive | inactive | inactive | inactive | – | inactive | – | inactive |
| Cc1ccc(NC(=O)c2ccc(CN3CCN(C)CC3)cc2)cc1Nc1nccc(-c2cccnc2)n1 | inactive | inactive | inactive | inactive | inactive | – | inactive | inactive | – | – | – | – | inactive | – | inactive | inactive | inactive | inactive | inactive | inactive |
| CCN(C)C(=O)Oc1cccc([C@H](C)N(C)C)c1 | inactive | inactive | inactive | inactive | inactive | – | inactive | inactive | inactive | inactive | – | inactive | inactive | inactive | – | inactive | inactive | inactive | – | inactive |
| CN1CCN(c2ccccc2/C=C2\SCCN(c3ccc(Cl)c(Cl)c3)C2=O)CC1 | 43.3 µM (active) | inactive | inactive | inactive | inactive | inactive | 45.8 µM (active) | inactive | inactive | – | 7.48 µM (active) | inactive | inactive | inactive | 0.77 µM (active) | – | – | – | – | 54.5 µM (active) |
| CCn1ccc(NS(=O)(=O)c2ccc(N)cc2)nc1=O | inactive | inactive | inactive | inactive | inactive | inactive | inactive | inactive | – | inactive | inactive | inactive | – | inactive | inactive | – | – | inactive | – | – |
| O=S(=O)(O)c1cc(I)c(O)c2ncccc12 | inactive | inactive | inactive | inactive | inactive | – | inactive | inactive | inactive | inactive | inactive | inactive | inactive | inactive | inactive | – | inactive | inactive | inactive | inactive |
| CCCCCC=CCC=CCCCCCCCC(=O)OCC | inactive | 29.8 µM (active) | inactive | inactive | inactive | – | inactive | inactive | inactive | inactive | inactive | inactive | – | – | inactive | – | inactive | inactive | – | inactive |
| O=C1NCCN1 | inactive | inactive | inactive | inactive | inactive | inactive | – | inactive | inactive | inactive | inactive | inactive | inactive | inactive | inactive | – | inactive | inactive | – | inactive |
| O=S(=O)(Oc1ccc(Cl)cc1)c1ccccc1 | inactive | inactive | inactive | inactive | inactive | inactive | – | – | – | inactive | 11.9 µM (active) | inactive | inactive | inactive | inactive | inactive | inactive | inactive | – | inactive |
| Cc1cc2c(cc1CC(=O)c1sccc1S(=O)(=O)Nc1onc(C)c1Cl)OCO2 | 4.22 µM (active) | inactive | inactive | inactive | inactive | – | inactive | inactive | inactive | inactive | inactive | inactive | inactive | inactive | inactive | inactive | inactive | inactive | inactive | inactive |
| CN1CCN(C(=O)C2CCCCC2)CC1 | inactive | inactive | inactive | inactive | inactive | inactive | – | inactive | inactive | inactive | inactive | inactive | – | inactive | inactive | inactive | inactive | inactive | inactive | – |
